Most compounds without a hit are left out; they make up all but 2.1% or so of the library.
TDP-43 yeast inh = rescues yeast growth from TDP-43 toxicity. TDP-43 expressing yeast growth rescue, BacTiter-Glo, 24 h. Potency, µM (highest dose often 46.1 µM), usual class: activators. 410,000 tested, 1.8% active. AID 652104; further: nearly all actives have a fitted effect of over 50% in size
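Cell-based yeast growth screen: TDP-43 expression induced in galactose, inoculum OD600=0.02 after raffinose pregrowth to mid-log. Read-out BacTiter-Glo luminescence at 24 hr, 30 deg C; inhibition of toxicity seen as signal increase.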
aSyn rescue = rescues yeast growth from alpha-synuclein toxicity; Yeast expressing alpha-synuclein, growth rescue, BacTiter-Glo, 24 h; Potency, µM (top dose mostly 46.1 µM), most hits filed as activators; 370,000 tested, 0.14% active; AID 652106; further: nearly all actives have a fitted effect of over 65% in size
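Screening used galactose-induced yeast with toxic alpha-synuclein levels, exposed to compound for 24 hr at 30 deg C. Cell growth, read with BacTiter-Glo luminescence, gave the measured signal.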
Abeta rescue = A-beta toxicity reversal in yeast | yeast expressing A-beta42, growth rescue, OD600, 48 h; response scale: 0% DMSO, 100% iron-clioquinol control | Potency, µM (series often up to 46.1 µM), actives largely listed as activators | 410,000 tested, 0.063% active | AID 1347071; further: nearly all actives have a fitted effect of over 55% in size
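Growth rescue measured by 600 nm absorbance after 48 h yeast culture at 30 C with compound. Values normalized between DMSO and an equimolar ferric chloride plus clioquinol control.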
FUS yeast rescue = rescues growth of FUS-expressing yeast; S. cerevisiae FUS-expressing, growth rescue, OD600, 24 h; Potency, µM (titrated, usually from 76.6 µM), hits mostly activators; 390,000 tested, 0.24% active; AID 1347120; further: nearly all actives have a fitted effect of over 55% in size
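FUS-expressing yeast, raffinose-pregrown, induced in 2% galactose minimal medium at OD 0.005; compounds in a dilution series, 24hr at 30C. Growth restoration read as absorbance at 600 nm. CP55940 positive control, DMSO negative.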
Each line names hits and unclear results; the compound was inactive in the other large screens. The call rests on the fitted dose curve; in most records, active means well fitted curve in the direction sought with a large enough effect; inconclusive means small, poorly fitted or top-dose-only effect, or another doubt; inactive means no such curve, though single readings can be large; an effect the other way counts as inactive or inconclusive.

COc1ccc(C=C(C(C)=O)C(=O)c2ccccc2)cc1	TDP-43 yeast inh 20µM, aSyn rescue inconclusive
CS(=O)(=O)N[C@@H]1C[C@@H]2O[C@H](CO)CC[C@@H]2O[C@@H]1CCc1ccc(/C=C/c2ccccc2)cc1	none (no result: TDP-43 yeast inh, aSyn rescue, Abeta rescue)
CC(C)(C)OC(=O)N(c1cccc2cccnc12)S(=O)(=O)c1ccccc1Br	none (no result: TDP-43 yeast inh, Abeta rescue, FUS yeast rescue)
O=[N+]([O-])c1nn(-c2ccc(Cl)cc2)n(O)c1=NCc1ccccc1Cl	TDP-43 yeast inh inconclusive
Cc1cccc(N(C)c2nc3ccc(C)cc3n3nnnc23)c1	none (no result: aSyn rescue)
CC(O)(c1ccccc1)c1nc(-c2cccc(F)c2)cs1 (stereo not given)	none
CNc1oc(-c2cccs2)nc1S(=O)(=O)c1ccccc1	none
CCOC(=O)Cc1csc(NC(=O)c2ccc(Br)cc2)n1	TDP-43 yeast inh 13µM
COc1cccc(CCn2c(N)cc(=O)[nH]c2=S)c1OC	none (no result: TDP-43 yeast inh, Abeta rescue, FUS yeast rescue)
Cc1cc(C)cc(NS(=O)(=O)c2ccc(-c3cnc(C4CC4)o3)cc2)c1	TDP-43 yeast inh inconclusive, aSyn rescue inconclusive, FUS yeast rescue inconclusive
CNc1ccc(/C=C/c2ccnc3ccccc23)cc1	none (no result: TDP-43 yeast inh, Abeta rescue, FUS yeast rescue)
CC1(C)N=C(SCC(=O)Nc2ccc(Cl)cc2)C(c2ccc(Cl)cc2)=N1	TDP-43 yeast inh 35µM
COc1ccc(Oc2ncnc3sccc23)cc1	TDP-43 yeast inh inconclusive
O=C(O)CN1C(=O)/C(=C\c2cccc(OCc3ccccc3F)c2)SC1=S	Abeta rescue 8.9µM
N#C[C@@H]1N[C@H](CO)[C@@H]1c1ccccc1	none (no result: TDP-43 yeast inh, aSyn rescue, Abeta rescue)
Cc1cccc(-c2cc3nc(C)cc(C)n3n2)c1	none
CC(C)(C#N)Nn1cnnc1	FUS yeast rescue 16µM
COc1ccc(-c2csc(C(O)c3ccc(F)c(F)c3)n2)cc1 (stereo not given)	TDP-43 yeast inh inconclusive, aSyn rescue 11µM
O=C(C[n+]1cccc2cc(Cl)ccc21)c1ccc2c(c1)CCCC2	none (no result: TDP-43 yeast inh, Abeta rescue, FUS yeast rescue)
COc1cc(C(O)c2nc(/C=C/c3ccccc3)cs2)ccc1F (stereo not given)	TDP-43 yeast inh 22µM
CCOC(=O)c1cnc2ccc(OCC)cc2c1N1CCN(c2cccc(Cl)c2)CC1	TDP-43 yeast inh 20µM, FUS yeast rescue inconclusive (no result: aSyn rescue)
CNC(=O)C(=O)Nc1ccc2c(c1)N(S(=O)(=O)c1cccs1)CCC2	TDP-43 yeast inh 16µM
Cc1ccc(-c2csc(C(O)c3ccccc3)n2)cc1C (stereo not given)	TDP-43 yeast inh 25µM, aSyn rescue inconclusive
CCCc1c(C)c2cc(C)ccc2[nH]c1=O	none
CCCc1cc(=O)oc2cc(OCc3ccc(C(=O)O)cc3)ccc12	TDP-43 yeast inh 2.51µM
O=C(/C=C/c1c(F)cccc1Cl)N1CCc2ccccc2C1	TDP-43 yeast inh 7.9µM, aSyn rescue inconclusive
O=C(NC1CCCCN(Cc2cccc(Cl)c2)C1=O)c1ccccn1 (stereo not given)	none (no result: TDP-43 yeast inh, aSyn rescue, Abeta rescue)
O=C(CCCOc1cccc(Br)c1)NCCOc1ccccc1	TDP-43 yeast inh 13µM
COc1ccc(NCc2ccc([N+](=O)[O-])s2)c(OC)c1	TDP-43 yeast inh 10µM (no result: FUS yeast rescue)
COc1ccc2c(c1)CCC2=O	none (no result: TDP-43 yeast inh, Abeta rescue, FUS yeast rescue)
O=C(Nc1ccccc1)C1Cc2c(-c3ccc4c(c3)OCO4)ccnc2O1 (stereo not given)	TDP-43 yeast inh 35µM
CCOc1ccc(-c2nnc3ccc(SC(C)C)nn23)cc1	TDP-43 yeast inh 16µM
CC(C)=CC(=O)Nc1ccc(OCc2ccccc2)cc1	TDP-43 yeast inh 13µM
COc1ccc(-c2ccc(CN3C(C(C)C)C(=O)N(Cc4cn(CC5CCCCC5)nn4)CCS3(=O)=O)cc2)cc1OC (stereo not given)	FUS yeast rescue 25µM
CCOC(=O)c1c(CSc2ccc(C)cc2)oc2ccc(O)cc12	TDP-43 yeast inh 22µM
CCOC(=O)N1CCc2c(sc(NCc3cccc(F)c3)c2C(=O)Nc2ccc(OC)cc2OC)C1	FUS yeast rescue inconclusive (no result: aSyn rescue)
OCC(O)C[n+]1cccc(Br)c1 (stereo not given)	none (no result: TDP-43 yeast inh, Abeta rescue, FUS yeast rescue)
COc1ccc(-c2nc(CNS(=O)(=O)c3ccc(F)cc3)cs2)cc1	none (no result: aSyn rescue)
CC(C)(C)Nc1nc(Cl)nc(Nc2ccccc2)n1	TDP-43 yeast inh 28µM
O=C(CCSCc1cnn(-c2ccccc2)c1-n1cccc1)NCc1ccc(Cl)cc1	TDP-43 yeast inh 20µM, Abeta rescue inconclusive (no result: aSyn rescue)
